Experimental data taken from a collection of fitness landscapes (doi:10.1016/j.celrep.2020.107928).
Whole data set: some 81,000 sequences, median “one-hybrid fitness for binding NBS DNA” near -0.1, cut for the highest 2% near 0.36. Many of the other results were omitted from the sample, so the highest values are more common in it than they were.

B1: Caulobacter ParB omega fusion; a variant is named by its letters at X, in order, B8GW30 (parent)
chain: MESVVVGEPGMSEGRRGLGRGLSALLGEVDAAPAQAPGEQLGGSREAPIEILQRNPDQPRRTFREEDLEDLSNSIREKGVLQPILVRPSPDTAGEYQIVAGERAWRAAQRAGLKTVPIMVRELDDLAVLEIGIIENVQRADLNVLEEALSYKVLMEKFERTQENIAQTIGKSXSHVANXMRLLXLPDEVQSYLVSGELTAXHARAIAAAADPVALAKQIIEGGLSVRETEALARKAPNLSAGKSKGGRPPRVKDTDTQALESDLSSVLGLDVSIDHRGSTGTLTITYATLEQLDDLCNRLTRGI

Variants of: B1
Assay: one-hybrid fitness for binding NBS DNA (the Noc-binding site; scaled: cognate 1, non-cognate 0); higher = stronger binding
Settings: with NBS DNA site
Outline: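 On M9-minus-histidine containing 0.1 mM IPTG and 5 mM 3-AT, E. coli USO cells with a HIS3 reporter, site 19 bp from the promoter, grew 48 hours at 37°C to select Caulobacter ParB libraries randomised at four specificity codons. Plasmids from before and after were Illumina-sequenced, with three replicate libraries pooled and variants under 10 reads left out. Fitness is the log change in variant-to-wild-type read ratio, rescaled against cognate and non-cognate.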

**Q.** How did the “one-hybrid fitness for binding NBS DNA” value turn out when ALAT was run?
**A.** Its value is no more than 0.2.

**Q.** For THPT, which “one-hybrid fitness for binding NBS DNA” value is on record?
**A.** Its value is no more than 0.2.

**Q.** How did the “one-hybrid fitness for binding NBS DNA” value turn out when QCKI was run?
**A.** Its value is 0.405.

**Q.** How did the “one-hybrid fitness for binding NBS DNA” value turn out when QTVI was run?
**A.** Its value is no more than 0.2.

**Q.** Which “one-hybrid fitness for binding NBS DNA” value does the source give for QTKI here?
**A.** Its value is 0.468.

**Q.** Which “one-hybrid fitness for binding NBS DNA” value does the source give for QPKI here?
**A.** Its value is no more than 0.2.

**Q.** QSKI was tested. Which “one-hybrid fitness for binding NBS DNA” value did it give?
**A.** The value was 0.314.

**Q.** QTFI was tested. Which “one-hybrid fitness for binding NBS DNA” value did it give?
**A.** The value was no more than 0.2.

**Q.** For QRVI, which “one-hybrid fitness for binding NBS DNA” value is on record?
**A.** Its value is no more than 0.2.

**Q.** For QRPI, which “one-hybrid fitness for binding NBS DNA” value is on record?
**A.** The value was no more than 0.2.

**Q.** Which “one-hybrid fitness for binding NBS DNA” value does the source give for QRKI here?
**A.** The value was 0.52.

**Q.** Which “one-hybrid fitness for binding NBS DNA” value does the source give for KYRQ here?
**A.** Its value is no more than 0.2.

**Q.** How did the “one-hybrid fitness for binding NBS DNA” value turn out when YRRY was run?
**A.** Its value is no more than 0.2.

**Q.** How did the “one-hybrid fitness for binding NBS DNA” value turn out when PRVL was run?
**A.** The value was no more than 0.2.

**Q.** Which “one-hybrid fitness for binding NBS DNA” value does the source give for QQIK here?
**A.** Its value is no more than 0.2.

**Q.** For NLQI, which “one-hybrid fitness for binding NBS DNA” value is on record?
**A.** The value was no more than 0.2.

**Q.** Which “one-hybrid fitness for binding NBS DNA” value does the source give for TNPS here?
**A.** Its value is no more than 0.2.

**Q.** Which “one-hybrid fitness for binding NBS DNA” value does the source give for EPGN here?
**A.** Its value is no more than 0.2.

**Q.** For FANT, which “one-hybrid fitness for binding NBS DNA” value is on record?
**A.** The value was no more than 0.2.

**Q.** For SSVH, which “one-hybrid fitness for binding NBS DNA” value is on record?
**A.** Its value is no more than 0.2.

**Q.** With PPVW as the variant, how does the “one-hybrid fitness for binding NBS DNA” value read?
**A.** Its value is no more than 0.2.

**Q.** For SDIF, which “one-hybrid fitness for binding NBS DNA” value is on record?
**A.** Its value is no more than 0.2.

**Q.** For IYDC, which “one-hybrid fitness for binding NBS DNA” value is on record?
**A.** The value was no more than 0.2.

**Q.** How did the “one-hybrid fitness for binding NBS DNA” value turn out when RPET was run?
**A.** Its value is no more than 0.2.

**Q.** RRHM was tested. Which “one-hybrid fitness for binding NBS DNA” value did it give?
**A.** The value was 0.294.

**Q.** With RRWM as the variant, how does the “one-hybrid fitness for binding NBS DNA” value read?
**A.** The value was 0.23.

**Q.** How did the “one-hybrid fitness for binding NBS DNA” value turn out when RRET was run?
**A.** The value was 0.698.

**Q.** With RRGK as the variant, how does the “one-hybrid fitness for binding NBS DNA” value read?
**A.** Its value is 0.215.

**Q.** Which “one-hybrid fitness for binding NBS DNA” value does the source give for RRHT here?
**A.** The value was 0.755.

**Q.** For RRHG, which “one-hybrid fitness for binding NBS DNA” value is on record?
**A.** Its value is 0.362.

**Q.** Which “one-hybrid fitness for binding NBS DNA” value does the source give for RRWT here?
**A.** Its value is 0.824.

**Q.** With RRGY as the variant, how does the “one-hybrid fitness for binding NBS DNA” value read?
**A.** Its value is 0.36.

**Q.** How did the “one-hybrid fitness for binding NBS DNA” value turn out when RRGT was run?
**A.** Its value is 0.732.

**Q.** How did the “one-hybrid fitness for binding NBS DNA” value turn out when RCET was run?
**A.** The value was no more than 0.2.

**Q.** How did the “one-hybrid fitness for binding NBS DNA” value turn out when DEAY was run?
**A.** Its value is no more than 0.2.

**Q.** With MGSC as the variant, how does the “one-hybrid fitness for binding NBS DNA” value read?
**A.** Its value is no more than 0.2.

**Q.** For KCYS, which “one-hybrid fitness for binding NBS DNA” value is on record?
**A.** Its value is no more than 0.2.

**Q.** How did the “one-hybrid fitness for binding NBS DNA” value turn out when CWHL was run?
**A.** The value was no more than 0.2.

**Q.** Which “one-hybrid fitness for binding NBS DNA” value does the source give for DVFL here?
**A.** The value was no more than 0.2.

**Q.** TRWG was tested. Which “one-hybrid fitness for binding NBS DNA” value did it give?
**A.** The value was no more than 0.2.

**Q.** With YWSC as the variant, how does the “one-hybrid fitness for binding NBS DNA” value read?
**A.** Its value is no more than 0.2.

**Q.** Which “one-hybrid fitness for binding NBS DNA” value does the source give for RRQT here?
**A.** Its value is 0.752.

**Q.** With RRLT as the variant, how does the “one-hybrid fitness for binding NBS DNA” value read?
**A.** Its value is 0.761.

**Q.** For RRQQ, which “one-hybrid fitness for binding NBS DNA” value is on record?
**A.** Its value is 0.268.

**Q.** RRLM was tested. Which “one-hybrid fitness for binding NBS DNA” value did it give?
**A.** Its value is 0.228.

**Q.** For RRYT, which “one-hybrid fitness for binding NBS DNA” value is on record?
**A.** Its value is 0.769.

**Q.** With DRRT as the variant, how does the “one-hybrid fitness for binding NBS DNA” value read?
**A.** The value was no more than 0.2.

**Q.** Which “one-hybrid fitness for binding NBS DNA” value does the source give for RGRT here?
**A.** Its value is no more than 0.2.

**Q.** With RRRT as the variant, how does the “one-hybrid fitness for binding NBS DNA” value read?
**A.** The value was 0.786.

**Q.** How did the “one-hybrid fitness for binding NBS DNA” value turn out when RFLT was run?
**A.** Its value is no more than 0.2.

**Q.** How did the “one-hybrid fitness for binding NBS DNA” value turn out when RRQM was run?
**A.** Its value is 0.273.

**Q.** Which “one-hybrid fitness for binding NBS DNA” value does the source give for TAWR here?
**A.** Its value is no more than 0.2.

**Q.** With RMPQ as the variant, how does the “one-hybrid fitness for binding NBS DNA” value read?
**A.** Its value is no more than 0.2.

**Q.** With CKWG as the variant, how does the “one-hybrid fitness for binding NBS DNA” value read?
**A.** The value was no more than 0.2.

**Q.** With MIPG as the variant, how does the “one-hybrid fitness for binding NBS DNA” value read?
**A.** Its value is no more than 0.2.

**Q.** HFNT was tested. Which “one-hybrid fitness for binding NBS DNA” value did it give?
**A.** Its value is no more than 0.2.

**Q.** GLSP was tested. Which “one-hybrid fitness for binding NBS DNA” value did it give?
**A.** Its value is no more than 0.2.

**Q.** For RPDT, which “one-hybrid fitness for binding NBS DNA” value is on record?
**A.** The value was no more than 0.2.

**Q.** Which “one-hybrid fitness for binding NBS DNA” value does the source give for RRDT here?
**A.** Its value is 0.755.

**Q.** With RRCT as the variant, how does the “one-hybrid fitness for binding NBS DNA” value read?
**A.** Its value is 0.77.

**Q.** RRST was tested. Which “one-hybrid fitness for binding NBS DNA” value did it give?
**A.** Its value is 0.776.

**Q.** Which “one-hybrid fitness for binding NBS DNA” value does the source give for RRSC here?
**A.** The value was 0.291.

**Q.** For RFCT, which “one-hybrid fitness for binding NBS DNA” value is on record?
**A.** Its value is no more than 0.2.

**Q.** With RRSQ as the variant, how does the “one-hybrid fitness for binding NBS DNA” value read?
**A.** The value was 0.284.

**Q.** With RRNK as the variant, how does the “one-hybrid fitness for binding NBS DNA” value read?
**A.** Its value is 0.274.

**Q.** Which “one-hybrid fitness for binding NBS DNA” value does the source give for RACT here?
**A.** Its value is 0.334.

**Q.** Which “one-hybrid fitness for binding NBS DNA” value does the source give for RRNT here?
**A.** The value was 0.785.

**Q.** With RRNQ as the variant, how does the “one-hybrid fitness for binding NBS DNA” value read?
**A.** Its value is 0.313.

**Q.** Which “one-hybrid fitness for binding NBS DNA” value does the source give for KAAL here?
**A.** The value was no more than 0.2.

**Q.** Which “one-hybrid fitness for binding NBS DNA” value does the source give for VLTL here?
**A.** Its value is no more than 0.2.

**Q.** For LFQI, which “one-hybrid fitness for binding NBS DNA” value is on record?
**A.** The value was no more than 0.2.

**Q.** With MRVN as the variant, how does the “one-hybrid fitness for binding NBS DNA” value read?
**A.** Its value is no more than 0.2.

**Q.** For PPII, which “one-hybrid fitness for binding NBS DNA” value is on record?
**A.** Its value is no more than 0.2.

**Q.** For YTPG, which “one-hybrid fitness for binding NBS DNA” value is on record?
**A.** Its value is no more than 0.2.

**Q.** How did the “one-hybrid fitness for binding NBS DNA” value turn out when RTNS was run?
**A.** Its value is 0.534.

**Q.** With RTLD as the variant, how does the “one-hybrid fitness for binding NBS DNA” value read?
**A.** Its value is no more than 0.2.

**Q.** How did the “one-hybrid fitness for binding NBS DNA” value turn out when RTND was run?
**A.** Its value is no more than 0.2.

**Q.** Which “one-hybrid fitness for binding NBS DNA” value does the source give for RTHS here?
**A.** The value was 0.54.

**Q.** For RTDS, which “one-hybrid fitness for binding NBS DNA” value is on record?
**A.** Its value is 0.219.

**Q.** How did the “one-hybrid fitness for binding NBS DNA” value turn out when RTLS was run?
**A.** Its value is 0.381.

**Q.** Which “one-hybrid fitness for binding NBS DNA” value does the source give for RTSD here?
**A.** The value was no more than 0.2.

**Q.** For RTLN, which “one-hybrid fitness for binding NBS DNA” value is on record?
**A.** The value was no more than 0.2.

**Q.** How did the “one-hybrid fitness for binding NBS DNA” value turn out when RTHH was run?
**A.** The value was 0.262.

**Q.** With RTHD as the variant, how does the “one-hybrid fitness for binding NBS DNA” value read?
**A.** The value was no more than 0.2.

**Q.** With RTSS as the variant, how does the “one-hybrid fitness for binding NBS DNA” value read?
**A.** The value was 0.475.

**Q.** RTSN was tested. Which “one-hybrid fitness for binding NBS DNA” value did it give?
**A.** Its value is no more than 0.2.
